# From PubChem BioAssay
# Active and inactive are the calls of the source. Unless noted, no stated cut-off is given here; in the data, active means inhibition above about 36%; inactive means the rest.
# Tested on: not listed separately
# Assay: StAR promoter reporter inhibitors, counter-screen for LRH-1 inverse agonist project, cell-based, luminescence, high throughput (AID 651611; in the data active means inhibition above about 28%)
# Conditions: StAR promoter luciferase reporter counterscreen, at 3.6 µM, active compounds read high
row,Compound,inhibition
1,CC(=O)OC1C(O)C(C)OC(OC2C(OC(=O)C3CCC4C(C3)OC3(CC(OC(=O)/C=C/c5ccccc5)C(C)CO3)C43CO3)OC(C)C(O)C2OC(C)=O)C1O (stereo not given),96.1% (active)
2,C[C@@H]1O[C@@H](O[C@@H]2C=C3CC[C@@H]4C(CC[C@]5(C)[C@@H](c6ccc(=O)oc6)CC[C@]45O)[C@@]3(C)CC2)[C@H](O)[C@H](O)[C@H]1O (stereo not given in full),97.1% (active)
3,CC1OC(OC2C=C3CCC4C(CCC5(C)C(c6ccc(=O)oc6)CCC45O)C3(C)CC2)C(O)C(OC2OC(CO)C(O)C(O)C2O)C1O (stereo not given),95.6% (active)
4,COC1=C(C)C(=O)C2=C(C1=O)C(CO)N1C(C#N)C3CC4C(C1C2N1CCOC41)N3C (stereo not given),86.5% (active)
5,COC1C(O)C(C)OC(OC2CCC3(C)C(CCC4C3C(O)CC3(C)C(C5=CC(=O)OC5)CCC43O)C2)C1O (stereo not given),97.3% (active)

# Biological target: Nuclear receptor subfamily 5 group A member 2 (Homo sapiens) (UniProt O00482)
# Assay: LRH-1 (NR5A2) inverse agonists, retest, confirmation, cell-based, luminescence (AID 651613; in the data active means inhibition above about 42%;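 further: HEK293T cells co-transfected with LRH-1 and StAR promoter luciferase reporter; 0% = vehicle wells and 100% = parental cells lacking receptor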)
# Conditions: cell-based LRH-1 luciferase reporter, inverse agonism; at 3.6 µM; active compounds read high
# Nuclear receptor subfamily 5 group A member 2 (Homo sapiens), sequence (O00482 whole entry, looked up): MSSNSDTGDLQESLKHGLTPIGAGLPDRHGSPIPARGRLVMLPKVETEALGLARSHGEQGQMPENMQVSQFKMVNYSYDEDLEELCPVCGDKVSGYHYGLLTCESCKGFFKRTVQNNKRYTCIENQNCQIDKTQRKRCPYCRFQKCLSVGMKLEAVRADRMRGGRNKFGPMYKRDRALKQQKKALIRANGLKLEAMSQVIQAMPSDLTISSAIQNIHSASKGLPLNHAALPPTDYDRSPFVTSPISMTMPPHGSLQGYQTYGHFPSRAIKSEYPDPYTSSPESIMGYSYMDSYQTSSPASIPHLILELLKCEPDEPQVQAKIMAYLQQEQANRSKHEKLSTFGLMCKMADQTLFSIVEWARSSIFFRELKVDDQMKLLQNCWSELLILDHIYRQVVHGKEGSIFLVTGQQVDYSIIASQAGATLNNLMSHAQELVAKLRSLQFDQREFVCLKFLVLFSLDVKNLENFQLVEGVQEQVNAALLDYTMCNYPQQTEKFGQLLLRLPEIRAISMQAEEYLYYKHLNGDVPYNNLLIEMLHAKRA
row,Compound,inhibition
1,C[C@@H]1C[C@@H]([C@H](O)CC2CC(=O)NC(=O)C2)C(=O)[C@@H](C)C1,109% (active)
2,CC(=O)OC1C(O)C(C)OC(OC2C(OC(=O)C3CCC4C(C3)OC3(CC(OC(=O)/C=C/c5ccccc5)C(C)CO3)C43CO3)OC(C)C(O)C2OC(C)=O)C1O (stereo not given),109% (active)
3,C[C@@H]1O[C@@H](O[C@@H]2C=C3CC[C@@H]4C(CC[C@]5(C)[C@@H](c6ccc(=O)oc6)CC[C@]45O)[C@@]3(C)CC2)[C@H](O)[C@H](O)[C@H]1O (stereo not given in full),111% (active)
4,CC1OC(OC2C=C3CCC4C(CCC5(C)C(c6ccc(=O)oc6)CCC45O)C3(C)CC2)C(O)C(OC2OC(CO)C(O)C(O)C2O)C1O (stereo not given),110% (active)
5,COC1=C(C)C(=O)C2=C(C1=O)C(CO)N1C(C#N)C3CC4C(C1C2N1CCOC41)N3C (stereo not given),106% (active)
6,COC1C(O)C(C)OC(OC2CCC3(C)C(CCC4C3C(O)CC3(C)C(C5=CC(=O)OC5)CCC43O)C2)C1O (stereo not given),110% (active)

# Biological target: Steroidogenic factor 1 (Homo sapiens) (UniProt Q13285)
# Assay: SF1 (NR5A1) inverse agonists, counter-screen for LRH-1 inverse agonist project, cell-based, luminescence, high throughput (AID 651614; in the data active means inhibition above about 44%;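 further: cells cotransfected with StAR promoter reporter and SF1 expression vector; 0% = vehicle on cells with receptor and 100% = vehicle on cells lacking receptor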)
# Conditions: cell-based SF1 luciferase reporter, at 3.6 µM, active compounds read high
# Steroidogenic factor 1 (Homo sapiens), sequence (Q13285 whole entry, looked up): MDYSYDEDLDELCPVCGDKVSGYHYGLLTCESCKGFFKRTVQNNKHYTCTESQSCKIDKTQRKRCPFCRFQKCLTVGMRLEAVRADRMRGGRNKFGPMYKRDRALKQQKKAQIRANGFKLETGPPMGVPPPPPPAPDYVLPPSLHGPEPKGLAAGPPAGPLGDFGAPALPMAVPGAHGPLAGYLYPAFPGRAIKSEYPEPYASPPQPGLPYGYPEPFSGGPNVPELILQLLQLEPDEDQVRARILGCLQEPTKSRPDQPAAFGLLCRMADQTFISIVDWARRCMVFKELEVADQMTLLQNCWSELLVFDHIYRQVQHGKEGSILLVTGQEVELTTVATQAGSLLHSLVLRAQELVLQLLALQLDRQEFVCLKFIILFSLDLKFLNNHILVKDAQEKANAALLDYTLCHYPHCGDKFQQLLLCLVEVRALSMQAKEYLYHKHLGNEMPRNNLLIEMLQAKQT
row,Compound,inhibition
1,C[C@@H]1C[C@@H]([C@H](O)CC2CC(=O)NC(=O)C2)C(=O)[C@@H](C)C1,97.9% (active)
2,CC(=O)OC1C(O)C(C)OC(OC2C(OC(=O)C3CCC4C(C3)OC3(CC(OC(=O)/C=C/c5ccccc5)C(C)CO3)C43CO3)OC(C)C(O)C2OC(C)=O)C1O (stereo not given),97.5% (active)
3,C[C@@H]1O[C@@H](O[C@@H]2C=C3CC[C@@H]4C(CC[C@]5(C)[C@@H](c6ccc(=O)oc6)CC[C@]45O)[C@@]3(C)CC2)[C@H](O)[C@H](O)[C@H]1O (stereo not given in full),98.8% (active)
4,CC1OC(OC2C=C3CCC4C(CCC5(C)C(c6ccc(=O)oc6)CCC45O)C3(C)CC2)C(O)C(OC2OC(CO)C(O)C(O)C2O)C1O (stereo not given),97.2% (active)
5,COC1=C(C)C(=O)C2=C(C1=O)C(CO)N1C(C#N)C3CC4C(C1C2N1CCOC41)N3C (stereo not given),96.2% (active)
6,COC1C(O)C(C)OC(OC2CCC3(C)C(CCC4C3C(O)CC3(C)C(C5=CC(=O)OC5)CCC43O)C2)C1O (stereo not given),98.8% (active)

# Tested on: not listed separately
# Assay: VP16 transactivation reporter inhibitors, counter-screen for LRH-1 inverse agonist project, cell-based, luminescence, high throughput (AID 651615; in the data active means inhibition above about 33%)
# Conditions: Gal4-VP16 luciferase reporter cells, at 3.6 µM, active compounds read high
row,Compound,inhibition
1,CC(=O)OC1C(O)C(C)OC(OC2C(OC(=O)C3CCC4C(C3)OC3(CC(OC(=O)/C=C/c5ccccc5)C(C)CO3)C43CO3)OC(C)C(O)C2OC(C)=O)C1O (stereo not given),97.4% (active)
2,C[C@@H]1O[C@@H](O[C@@H]2C=C3CC[C@@H]4C(CC[C@]5(C)[C@@H](c6ccc(=O)oc6)CC[C@]45O)[C@@]3(C)CC2)[C@H](O)[C@H](O)[C@H]1O (stereo not given in full),95.6% (active)
3,CC1OC(OC2C=C3CCC4C(CCC5(C)C(c6ccc(=O)oc6)CCC45O)C3(C)CC2)C(O)C(OC2OC(CO)C(O)C(O)C2O)C1O (stereo not given),94.4% (active)
4,COC1=C(C)C(=O)C2=C(C1=O)C(CO)N1C(C#N)C3CC4C(C1C2N1CCOC41)N3C (stereo not given),95.3% (active)
5,COC1C(O)C(C)OC(OC2CCC3(C)C(CCC4C3C(O)CC3(C)C(C5=CC(=O)OC5)CCC43O)C2)C1O (stereo not given),91.1% (active)

# Tested on: transactivating tegument protein VP16 (Human herpesvirus 1)
# Assay: VP16 transactivation reporter inhibitors, counter-screen for SRC2 inhibitor project, cell-based, luminescence, single concentration (AID 652007)
# Conditions: cell-based VP16 transactivation luciferase reporter, at 8.9 µM, active compounds read high
row,Compound,inhibition
1,CCn1ccnc1CN1CCCC(C(=O)c2cccc(C(F)(F)F)c2)C1 (stereo not given),-3.5% (inactive)
2,COc1ccc(S(=O)(=O)N2Cc3cnnn3-c3ccccc3C2C#N)cc1 (stereo not given),1.55% (inactive)
3,C[C@@H]1C[C@@H]([C@H](O)CC2CC(=O)NC(=O)C2)C(=O)[C@@H](C)C1,48% (active)
4,c1cncc(-c2ccc3n2Cc2cnnn2-c2ccccc2-3)c1,11% (inactive)
5,COc1cc(CC(C)N)c(OC)cc1I (stereo not given),-16.9% (inactive)
6,Cc1ccccc1CN1Cc2cnnn2-c2ccccc2C1C#N (stereo not given),39.8% (active)
7,O=C1NC(=O)N(Cc2ccco2)C(=O)/C1=C/C=C/c1ccco1,8.52% (inactive)
8,Nc1cccc(SC2CC(=O)N(c3ccc(Cl)cc3C(=O)c3ccccc3)C2=O)c1 (stereo not given),3.94% (inactive)
9,CCOP(=O)(OCC)C1(O)C(=O)Nc2ccc(Br)cc21 (stereo not given),-7% (inactive)
10,CC(=O)OC1C(O)C(C)OC(OC2C(OC(=O)C3CCC4C(C3)OC3(CC(OC(=O)/C=C/c5ccccc5)C(C)CO3)C43CO3)OC(C)C(O)C2OC(C)=O)C1O (stereo not given),79.4% (active)
11,CCOC(=O)C1(CCc2ccccc2)CCN(Cc2cccc3cnccc23)CC1,10.4% (inactive)
12,O=C(c1ccc(Cl)cc1)C1CCCN(Cc2cccc3ncccc23)C1 (stereo not given),14.6% (inactive)
13,CC(=O)OC(C)(C)/C=C/C(=O)C(C)(O)C1[C@H](O)C[C@@]2(C)C3CC=C4C(CC[C@@H](O)C4(C)C)[C@]3(CO)C(=O)C[C@]12C (stereo not given in full),31.1% (inactive)
14,FC(F)(F)c1ccccc1N1CC1c1ccncc1 (stereo not given),-14.4% (inactive)
15,COC(=O)C1=C(c2ccc(-c3ccccc3)c(F)c2)C[C@@H]2CC[C@H]1N2C(=O)NCc1ccc(F)cc1,-5.9% (inactive)
16,C=C1C(=O)O[C@H]2C[C@@H](C)[C@@H]3C=CC(=O)[C@@]3(C)C[C@H]12,69.4% (active)
17,COc1ccc2c3c1O[C@H]1C(=O)CC[C@H]4[C@@H](C2)N(C)CC[C@]314,-4.81% (inactive)

row,Compound,inhibition
1,CN(Cc1cccc(-c2cccnc2)c1)C(=O)Oc1ccc([N+](=O)[O-])cc1,2.36% (inactive)
2,CCOP(=O)(OCC)c1cccc(OP(=O)(c2cccc([N+](=O)[O-])c2)c2cccc([N+](=O)[O-])c2)c1,-4.6% (inactive)
3,CCN1CCN(S(=O)(=O)c2ccc(Cl)c(C(=O)Nc3ccc(C(=O)N(CC)CC)cc3)c2)CC1,-10.1% (inactive)
4,C[C@@H]1O[C@@H](O[C@@H]2C=C3CC[C@@H]4C(CC[C@]5(C)[C@@H](c6ccc(=O)oc6)CC[C@]45O)[C@@]3(C)CC2)[C@H](O)[C@H](O)[C@H]1O (stereo not given in full),67.9% (active)
5,Cc1ccc(N2C(=O)NC(=O)C(CCc3ccccn3)(Cc3ccc(F)cc3)C2=O)cc1 (stereo not given),-10.7% (inactive)
6,NC(=O)c1c(Br)n(C2OC(CO)C(O)C2O)c2ncnc(N)c12 (stereo not given),15.6% (inactive)
7,CN1C(=O)C[N+]([O-])=C(c2ccccc2)c2cc(Cl)ccc21,13.7% (inactive)
8,CC1OC(OC2C=C3CCC4C(CCC5(C)C(c6ccc(=O)oc6)CCC45O)C3(C)CC2)C(O)C(OC2OC(CO)C(O)C(O)C2O)C1O (stereo not given),63.6% (active)
9,COC1=C(C)C(=O)C2=C(C1=O)C(CO)N1C(C#N)C3CC4C(C1C2N1CCOC41)N3C (stereo not given),41.7% (active)
10,COC1C(O)C(C)OC(OC2CCC3(C)C(CCC4C3C(O)CC3(C)C(C5=CC(=O)OC5)CCC43O)C2)C1O (stereo not given),57.6% (active)
11,Cc1nc2cc(-c3cccc(F)c3)nn2c(C)c1CCC(=O)N1CCC2(CC1)OCCO2,-18.5% (inactive)
12,Oc1ccc(-[n+]2c(-c3ccccc3)cc(-c3ccccc3)cc2-c2ccccc2)cc1,35.3% (inactive)
13,O=[N+]([O-])c1ccc(N2CCCC(C(F)(F)F)C2)c2ccncc12 (stereo not given),10.6% (inactive)
14,O=Cc1cn(Cc2ccc(F)cc2Cl)c2ccccc12,14.2% (inactive)
15,COC(=O)C1=C(C(=O)OC)C2c3ccccc3C1c1ccccc12,12.3% (inactive)
16,Cc1nc2cc(-c3ccc(Cl)cc3)nn2c(C)c1CCC(=O)N1CCC2(CC1)OCCO2,16.4% (inactive)
